Assay outcomes as filed in PubChem BioAssay.
SMN2 splice enh: increases expression of the SMN2 splice variant | HEK293 SMN2-luciferase splicing reporter, luminescence, 30-36 h | Potency, µM (highest dose often 46.1 µM), inactives show at the highest dose activity change, positive = activation, usual class: activators | 210,000 compounds, 2.8% hits; also: % of control where 0% means no effect; nearly all actives have a fitted effect of over 55% in size
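HEK293 cells carry an SMN2 minigene-luciferase reporter in which exon 7 inclusion puts luciferase in frame. Cells were seeded at 2000 cells/well, attached for 10-12 hours, then exposed to compounds for 30-36 hours at 37C before ONE-Glo luminescence.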
FLuc counter: firefly luciferase modulation, counter-screen for miR-21 project. Potency, µM (top dose mostly 57.5 µM), without a hit: at the top dose activity change, negative = inhibition, usual class: inhibitors. purified FLuc, Km substrates, luminescence inhibition. 360,000 compounds, 6.9% hits. P08659;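 also: plate controls were vehicle for no effect and reference inhibitor for full effect; nearly all actives have a fitted effect of over 55% in size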
Target sequence (P08659 whole entry, looked up): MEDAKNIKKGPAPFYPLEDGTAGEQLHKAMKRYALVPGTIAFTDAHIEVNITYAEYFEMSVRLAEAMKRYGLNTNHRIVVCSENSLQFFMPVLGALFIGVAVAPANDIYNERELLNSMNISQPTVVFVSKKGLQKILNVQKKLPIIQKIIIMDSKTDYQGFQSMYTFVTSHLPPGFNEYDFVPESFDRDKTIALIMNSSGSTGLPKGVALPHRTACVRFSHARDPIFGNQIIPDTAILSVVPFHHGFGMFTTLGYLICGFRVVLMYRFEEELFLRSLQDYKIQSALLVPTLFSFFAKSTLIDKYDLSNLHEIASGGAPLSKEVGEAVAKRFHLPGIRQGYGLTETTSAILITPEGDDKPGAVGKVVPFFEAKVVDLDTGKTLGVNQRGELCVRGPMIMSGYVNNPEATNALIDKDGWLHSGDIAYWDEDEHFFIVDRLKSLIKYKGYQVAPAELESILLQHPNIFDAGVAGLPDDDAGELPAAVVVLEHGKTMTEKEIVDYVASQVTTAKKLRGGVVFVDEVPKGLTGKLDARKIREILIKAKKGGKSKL
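Purified P. pyralis luciferase, 10 nM final, with Km-level 10 uM D-luciferin and 10 uM ATP in 50 mM Tris acetate pH 7.5, 10 mM Mg acetate, 0.01% Tween-20, 0.05% BSA; 6-point qHTS titration about 60 µM downward; luminescence read.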
NPC1 prom act: NPC1 promoter activation. Huh7 NPC1 promoter luciferase reporter, 24 h. Potency, µM (highest dose often 9.22 µM), inactives show top-dose activation, usual class: activators. 320,000 compounds, 2.4% hits. AID 485313; also: % of control where 0% means no effect; nearly all actives have a fitted effect of over 60% in size
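Stably transfected Huh7 (NPC1 promoter→luciferase), 1500 cells/well in Opti-MEM + 10% FBS, 2 h settle, then compound 24 h at 37 °C. Luminescence after 10 min with Amplite reagent.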
ELG1 DNA repair: inhibitors of ELG1-dependent DNA repair in HEK293T cells | HEK293T ELG1-luciferase reporter, luminescence, 16 h; DNA damage induced by 5-fluorouridine | Potency, µM (top dose mostly 46.1 µM), inactives show top-dose activity change, negative = inhibition, usual class: inhibitors | 330,000 compounds, 2.3% hits; also: % is scaled to controls: 0 for no effect and ±100 for the full control effect; nearly all actives have a fitted effect of over 55% in size
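Luminescence from the luciferase reporter, measured 30 min after ONE-Glo reagent at room temperature, was the read-out. Beforehand, 2,000 cells per well were exposed for 16 hr at 37 °C to 5-fluorouridine together with compound or vehicle.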
Rab9 prom act: Rab9 promoter activation. Huh7 Rab9 promoter-luciferase reporter, luminescence, 24 h. Potency, µM (doses to about 9.22 µM), inactives show at the highest dose activation, negative = inhibition, most hits filed as activators. 320,000 compounds, 2.8% hits. AID 485297; also: % of control where 0% means no effect; nearly all actives have a fitted effect of over 60% in size
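Huh7 cells stably carrying Rab9 promoter–luciferase reporter, plated 1500 cells/well, compound added after 2 h and incubated 24 h at 37 °C; luciferase luminescence then read after 10 min with detection reagent.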
ELG1 genotoxic: genotoxicity induction in ELG1-luciferase HEK293T cells; HEK293T ELG1-luciferase reporter, luminescence, 16 h; 330,000 compounds, 1.3% hits; Potency, µM (highest dose often 46 µM), inactives show top-dose activity change, positive = activation, actives largely listed as activators; also: % of control where 0% means no effect; nearly all actives have a fitted effect of over 60% in size
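ELG1-luciferase HEK293T cells, 2,000/well; compound pinned in; 16 hr, 37 °C, 5% CO2; ONE-Glo, 30 min RT; luminescence on CCD imager.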
The depositor's hits bear a star; ? = inconclusive; nt = not tested or not shown. Shown are actives, neighbours in structure and some others; about 9.2% of the full set was active somewhere. Calls follow the shape of the dose curve; as a rule, active = well fitted curve in the direction sought with a large enough effect; inconclusive = small, poorly fitted or top-dose-only effect, or another doubt; inactive = no such curve, though single readings can be large; an effect the other way counts as inactive or inconclusive. Potency is read from the fitted curve at half-maximal effect.

SMILES	SMN2 splice enh	FLuc counter	NPC1 prom act	ELG1 DNA repair	Rab9 prom act	ELG1 genotoxic
Cc1cccc(C(=O)O/N=C/c2ccc(Br)cc2)c1	-23%	3.4µM*	-2%	?	-3%	?
COc1ccc(CN(CCC(c2ccccc2)C2CCOC(C)(C)C2)C(C)=O)cc1 (stereo not drawn)	-2%	2%	-2%	16µM*	-5%	-8%
Cc1cnc(C(=O)OCC(=O)c2ccccc2)cn1	nt	?	-2%	6%	-1%	3%
CCC(C)c1ccc(OCC(=O)Nc2ccc(-c3nc4ncccc4o3)cc2)cc1 (stereo not drawn)	9%	0%	nt	nt	nt	nt
Cc1ccc(-c2noc(CNc3ccccc3)n2)cc1	?	19µM*	19%	?	23%	?
O=C(Nc1ccc2oc(-c3ccncc3)nc2c1)c1ccccc1	-16%	0%	-4%	-4%	-2%	2%
Brc1ccccc1-c1nnc(SCc2nc3ccccc3s2)o1	14µM*	7.6µM*	22%	?	?	?
CCOC(=O)c1c(C)[nH]c(C(=O)CSc2ccc(Cl)cc2)c1C	11µM*	6µM*	?	?	?	?
Cc1cccc(C(=O)Oc2ccc3ccc(O)cc3c2)c1	nt	24µM*	8%	-25%	0%	1%
CN(CC1CCCO1)S(=O)(=O)c1ccc(C(=O)Nc2ccc3c(c2)OCO3)cc1 (stereo not drawn)	-28%	-7%	-3%	12µM*	-9%	-4%
CCOC(=O)c1c(NC(=O)Cc2coc3cc(C)cc(C)c23)sc2c1CCC2	-2%	-10%	nt	nt	nt	nt
Cc1ccc(NC(=O)C(=O)c2c(-c3ccccc3)cc3ccccn23)cc1S(=O)(=O)N1CCOCC1	-24%	10%	-3%	9.2µM*	-5%	-9%
CC(C)(C)C(=O)Nc1ccc(-c2cn3ccsc3n2)cc1	?	0.54µM*	0.28µM*	?	0.13µM*	?
Cc1ccc(Nc2c(-c3ccccc3O)nc3ccc(Br)cn23)cc1	6%	-7%	nt	nt	nt	nt
COc1ccc(NC(=O)c2ccccc2NC(=O)COc2ccccc2)cc1	19%	-1%	-2%	6%	2%	17%
Cc1ccc(C(=O)Nc2ccc3c(c2)OCCO3)cc1	nt	0.43µM*	0.28µM*	?	0.32µM*	0.58µM*
CC1(C)CC(=O)C(C=Nc2ccc3c(c2)OCO3)=C(O)C1	?	15µM*	0%	?	18%	?
Nc1ccc(C#Cc2ccc3c(=O)c4ccccc4oc3c2)cc1	nt	?	2.2µM*	?	3.5µM*	?
C/C(=N/NC(=O)CNC(=O)Cc1ccccc1)c1ccc(Cl)cc1	nt	-4%	-5%	?	2%	15%
COCC1CCN(C(=O)c2cc(COc3ccc4ncccc4c3)on2)CC1	nt	-10%	-24%	?	-38%	-9%
Cc1cc(Cl)c2oc(C(=O)NCCC3CCCCO3)c(C)c2c1 (stereo not drawn)	nt	21µM*	?	?	?	?
Cc1ccc(OCc2ccc(C(=O)N3CCOCC3)cc2)cc1C	11µM*	6.7µM*	3.5µM*	?	1.4µM*	?
CC(C)Oc1ccc2c(=O)c(-c3ccccc3)coc2c1	3.2µM*	1.7µM*	0.79µM*	?	0.89µM*	9.2µM*
Cc1c(NS(=O)(=O)c2ccc(NC(=O)CCC(=O)O)cc2)c(=O)n(-c2ccccc2)n1C	nt	-1%	-4%	0%	-4%	-1%
Cc1ccc(-c2nc3ncccc3o2)cc1N	nt	15µM*	4µM*	?	3.5µM*	?
SMILES	SMN2 splice enh	FLuc counter	NPC1 prom act	ELG1 DNA repair	Rab9 prom act	ELG1 genotoxic
Cc1ccc(NC(=O)CNc2cccc(Br)c2)cc1S(=O)(=O)N1CCOCC1	nt	nt	nt	23µM*	nt	-6%
Cc1nc(-c2ccc(NS(=O)(=O)c3ccccc3)cc2)cs1	7%	-16%	1%	0%	-3%	0%
CC(C)CC(=O)Nc1ccc(-c2cn3cccnc3n2)cc1	nt	15µM*	?	?	28%	?
COc1cc(NC(=O)CN(C)S(=O)(=O)c2ccc3c(c2)CC(C)N3C(C)=O)cc(OC)c1 (stereo not drawn)	nt	2%	-1%	?	-4%	-5%
NC(=O)NCCCC(=O)NCC(c1ccccc1Cl)c1c[nH]c2ccccc12 (stereo not drawn)	nt	1%	-1%	3%	7%	1%
CCN1C(=NCc2ccc(OC)cc2)N[C@@H](c2ccccc2)[C@H](C(=O)OC)[C@H]1C	nt	1%	2%	17%	0%	-2%
CCOc1ccc(NC(=O)COc2ccc(-n3cnnn3)cc2)cc1	nt	6%	-9%	?	2%	-2%
CCn1c(SCC(=O)c2cc(C)n(-c3ccc(C(=O)OC)cc3)c2C)nnc1-c1cccnc1	-7%	15µM*	-1%	?	-4%	-17%
Cn1cc(Cl)c(C(=O)Nc2nc3ccc([N+](=O)[O-])cc3s2)n1	nt	1.2µM*	?	?	?	5%
O=C(NC(=S)Nc1ccccc1O)c1ccc(-c2ccc(Cl)cc2)o1	-5%	4%	-2%	-2%	-8%	4%
Cc1nc2scc(C)n2c(=O)c1S(=O)(=O)NCc1ccc(F)cc1	nt	3%	1%	29%	1%	2%
CC(C)(C)C(=O)Oc1ccc2cc(-c3ccc4ccccc4n3)c(=O)oc2c1	14µM*	-12%	?	?	?	?
O=c1[nH]c(=O)n(C2CCCO2)cc1Br (stereo not drawn)	35µM*	4%	2%	13%	-4%	-5%
Nc1ccc2nc(C(F)(F)F)[nH]c2c1	-2%	-2%	-2%	5%	1%	1%
CCN(CC)c1ccc(CN2CCC(C(=O)NCc3ccc(C)cc3)CC2)cc1	nt	24µM*	0%	?	12%	3%
Cc1ccc(C(=O)CCC2CCCC2=O)cc1 (stereo not drawn)	?	12µM*	4µM*	?	?	?
NC(=O)c1c(NC(=O)c2ccncc2)sc2c1CCCCCC2	nt	12µM*	-5%	?	0%	-4%
O=C(NOCc1ccccc1)c1ccc(Cl)cc1	nt	1.2µM*	0.71µM*	?	0.5µM*	?
CN(C(=O)CSc1nc(N)c2c3c(sc2n1)CSC(C)(C)C3)c1ccccc1	-19%	?	-1%	21µM*	-1%	-4%
COc1ccccc1CCC(=O)N(C)CC(=O)Nc1ccc(Cl)c(C(F)(F)F)c1	nt	3%	-5%	-15%	4%	-14%
Cn1c(=N)n(CC(=O)c2ccc(F)cc2)c2ccccc21	nt	1.3µM*	?	?	0.89µM*	?
Clc1ccc2c(N/N=C/c3ccc(Br)cc3)ccnc2c1	-85%	-3%	2%	16µM*	2%	?
COc1ccccc1C(=O)N(Cc1nc(-c2cccc(C)c2)no1)C(C)C	-26%	-1%	nt	nt	nt	nt
